Test results from the supplement of paper PMC8975748.
Counter-ions that a name gives are not always drawn. ± gives the standard deviation of the averaged measurements.

Tests used:
[1] = system: Saccharomyces cerevisiae BY4741 SeMeCo community; test: z-score of prototroph abundance vs DMSO median; higher = larger share of this subpopulation than in DMSO controls; details: 10 µM; 24 h; SM minimal medium; subpopulation (auxotrophy): Prototroph
Outline: (§1)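 Cells of a Saccharomyces cerevisiae BY4741 community, carrying four plasmids that each restored one auxotrophy and encoded a distinct fluorescent protein, were pre-grown overnight to OD600 1.0 and diluted to 0.3. A 70 µl volume was added to 384-well plates acoustically predosed with library drugs (10 µM final) and grown 24 h in minimal SM medium. After paraformaldehyde fixation, automated confocal microscopy was used, with single-auxotroph fluorescent strains for thresholds and autofluorescence correction. The abundance of each subpopulation was scored as a z-score against the vehicle-well median.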

[2] = system: Saccharomyces cerevisiae BY4741 SeMeCo community; test: z-score of subpopulation abundance vs DMSO median, subpopulation auxotrophic for L; higher = larger share of this subpopulation than in DMSO controls; details: 10 µM; 24 h; SM minimal medium; subpopulation (auxotrophy): L
Outline: as §1

[3] = system: Saccharomyces cerevisiae BY4741 SeMeCo community; test: z-score of subpopulation abundance vs DMSO median, subpopulation auxotrophic for U; higher = larger share of this subpopulation than in DMSO controls; details: 10 µM; 24 h; SM minimal medium; subpopulation (auxotrophy): U
Outline: as §1

[4] = system: Saccharomyces cerevisiae BY4741 SeMeCo community; test: z-score of subpopulation abundance vs DMSO median, subpopulation auxotrophic for LM; higher = larger share of this subpopulation than in DMSO controls; details: 10 µM; 24 h; SM minimal medium; subpopulation (auxotrophy): LM
Outline: as §1

[5] = system: Saccharomyces cerevisiae BY4741 SeMeCo community; test: z-score of subpopulation abundance vs DMSO median, subpopulation auxotrophic for HM; higher = larger share of this subpopulation than in DMSO controls; details: 10 µM; 24 h; SM minimal medium; subpopulation (auxotrophy): HM
Outline: as §1

[6] = system: Saccharomyces cerevisiae BY4741 SeMeCo community; test: z-score of subpopulation abundance vs DMSO median, subpopulation auxotrophic for HU; higher = larger share of this subpopulation than in DMSO controls; details: 10 µM; 24 h; SM minimal medium; subpopulation (auxotrophy): HU
Outline: as §1

[7] = system: Saccharomyces cerevisiae BY4741 SeMeCo community; test: z-score of subpopulation abundance vs DMSO median, subpopulation auxotrophic for HL; higher = larger share of this subpopulation than in DMSO controls; details: 10 µM; 24 h; SM minimal medium; subpopulation (auxotrophy): HL
Outline: as §1

[8] = system: Saccharomyces cerevisiae BY4741 SeMeCo community; test: z-score of subpopulation abundance vs DMSO median, subpopulation auxotrophic for HLU; higher = larger share of this subpopulation than in DMSO controls; details: 10 µM; 24 h; SM minimal medium; subpopulation (auxotrophy): HLU
Outline: as §1

[9] = system: Saccharomyces cerevisiae BY4741 SeMeCo community; test: z-score of subpopulation abundance vs DMSO median, subpopulation auxotrophic for HLM; higher = larger share of this subpopulation than in DMSO controls; details: 10 µM; 24 h; SM minimal medium; subpopulation (auxotrophy): HLM
Outline: as §1

[10] = system: Saccharomyces cerevisiae BY4741 SeMeCo community; test: z-score of subpopulation abundance vs DMSO median, subpopulation auxotrophic for HUM; higher = larger share of this subpopulation than in DMSO controls; details: 10 µM; 24 h; SM minimal medium; subpopulation (auxotrophy): HUM
Outline: as §1

[11] = system: Saccharomyces cerevisiae BY4741 SeMeCo community; test: z-score of subpopulation abundance vs DMSO median, subpopulation auxotrophic for LUM; higher = larger share of this subpopulation than in DMSO controls; details: 10 µM; 24 h; SM minimal medium; subpopulation (auxotrophy): LUM
Outline: as §1

[12] = system: Saccharomyces cerevisiae BY4741 SeMeCo community; test: z-score of subpopulation abundance vs DMSO median, subpopulation auxotrophic for HLUM; higher = larger share of this subpopulation than in DMSO controls; details: 10 µM; 24 h; SM minimal medium; subpopulation (auxotrophy): HLUM
Outline: as §1

[13] = system: Saccharomyces cerevisiae BY4741 SeMeCo community; test: mean cell size (pixel area) (pixels); higher = larger cells; details: 10 µM; 24 h; SM minimal medium
Outline: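 In this assay, mean cell pixel area per well was obtained from automated confocal images of paraformaldehyde-fixed yeast analysed in Harmony. The cells were a Saccharomyces cerevisiae BY4741 community with four plasmids, each complementing one auxotrophy and carrying a fluorescent marker, grown for 24 h in SM medium with drug at a final 10 µM in 384-well plates. Values are averaged across 3 replicates. Same SeMeCo high-content imaging drug screen: Selleck FDA-approved drugs at 10 µM, 24 h in SM medium, 384-well plates, 3 replicates.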

[14] = system: Saccharomyces cerevisiae BY4741 SeMeCo community; test: z-score of subpopulation abundance vs DMSO median, subpopulation auxotrophic for M; higher = larger share of this subpopulation than in DMSO controls; details: 10 µM; 24 h; SM minimal medium; subpopulation (auxotrophy): M
Outline: as §1

[15] = system: Saccharomyces cerevisiae BY4741 SeMeCo community; test: z-score of subpopulation abundance vs DMSO median, subpopulation auxotrophic for H; higher = larger share of this subpopulation than in DMSO controls; details: 10 µM; 24 h; SM minimal medium; subpopulation (auxotrophy): H
Outline: as §1

[16] = system: Saccharomyces cerevisiae BY4741 SeMeCo community; test: z-score of subpopulation abundance vs DMSO median, subpopulation auxotrophic for LU; higher = larger share of this subpopulation than in DMSO controls; details: 10 µM; 24 h; SM minimal medium; subpopulation (auxotrophy): LU
Outline: as §1

[17] = system: Saccharomyces cerevisiae BY4741 SeMeCo community; test: z-score of subpopulation abundance vs DMSO median, subpopulation auxotrophic for UM; higher = larger share of this subpopulation than in DMSO controls; details: 10 µM; 24 h; SM minimal medium; subpopulation (auxotrophy): UM
Outline: as §1

Row | SMILES | z-score of prototroph abundance [1] | z-score of subpopulation abundance [2] | z-score of subpopulation abundance [3] | z-score of subpopulation abundance [4] | z-score of subpopulation abundance [5] | z-score of subpopulation abundance [6] | z-score of subpopulation abundance [7] | z-score of subpopulation abundance [8] | z-score of subpopulation abundance [9] | z-score of subpopulation abundance [10] | z-score of subpopulation abundance [11] | z-score of subpopulation abundance [12] | mean cell size [13] | z-score of subpopulation abundance [14] | z-score of subpopulation abundance [15] | z-score of subpopulation abundance [16] | z-score of subpopulation abundance [17]
1 | O=C(O)CCC(=O)Nc1ccc(S(=O)(=O)Nc2nccs2)cc1 [Succinylsulfathiazole] | 0.73 | -0.22 | 0.33 | -0.35 | -0.78 | -0.31 | -0.84 | -0.43 | -1.01 | -0.33 | -0.95 | -0.62 |  |  |  |  | 
2 | O=C(Cn1ccnc1[N+](=O)[O-])NCc1ccccc1 [Benznidazole] | 0.22 | 0.22 | 0.63 | 0.19 | -0.4 |  | 0.08 |  | -0.65 | -0.52 | 0.15 | -0.21 | 12.49 ± 0.12 | -0.28 | -0.18 | -0.43 | 0.13
3 | CC(=O)N1CCN(c2ccc(OCC3COC(Cn4ccnc4)(c4ccc(Cl)cc4Cl)O3)cc2)CC1 (stereo not drawn) [Ketoconazole] | 0.99 | -0.63 | -0.47 | -0.27 | -1.06 | -0.29 | -0.6 | -0.27 |  | 0.03 | -0.27 |  | 11.9 ± 0.21 |  |  |  | 
4 | CCC(C)n1ncn(-c2ccc(N3CCN(c4ccc(OCC5COC(Cn6cncn6)(c6ccc(Cl)cc6Cl)O5)cc4)CC3)cc2)c1=O (stereo not drawn) [Itraconazole] | -10.4 | 0.48 | -0.83 | 1.85 | 7.45 | 7.89 | 17.3 |  | 12.5 | 9.21 |  | 7.85 | 11.93 ± 0.1 | 0.3 | 18.3 | -0.44 | 11.4
5 | O=C(O)c1cn(C2CC2)c2cc(N3CCNCC3)c(F)cc2c1=O [Ciprofloxacin hydrochloride hydrate] | -0.74 | -0.22 |  | -0.37 | 0.16 | 0.3 |  |  | 0.11 | 0.96 | 0.41 | 0.98 | 12.4 ± 0.27 | 0.57 | -0.88 | 0.43 | 0.65
6 | NC(=O)N1c2ccccc2C=Cc2ccccc21 [Carbamazepine] | 0.13 | 0.25 | 0.01 | 0.14 | -0.61 | -0.56 |  |  | 0.02 | -0.5 | 0.24 | -0.25 | 12.5 ± 0.21 | -0.29 | -0.43 | -0.08 | 
7 | CCCCCCCCOc1ccccc1C(=O)Nc1ccc(C(=O)OCC[N+](C)(CC)CC)cc1 [Otilonium Bromide] | -2.44 | -3.08 | 0.58 | -2.38 | 5.47 | 3.65 | 1.68 |  | 9.05 | 2.02 | 2.14 | 12.2 | 12.27 ± 0.099 | -2.04 | 4.58 | 0.74 | -0.66
8 | NC(=O)N/N=C/c1ccc([N+](=O)[O-])o1 [Nitrofural] | -0.16 | -0.82 | -0.14 | -1.3 | 0.63 | -0.42 | 0 |  | 3.28 | -0.73 | -0.73 | 0.17 | 12.84 ± 0.1 | 1.2 | -0.29 | -0.35 | 0.54
9 | N[C@H]1CONC1=O [L-Cycloserine] | -1.74 | 2.81 |  | 1.19 | 3.92 | 1.14 | 3.71 |  | 5.24 | 1.54 | 1.18 | 5.78 | 11.54 ± 0.047 | -3.06 | 5.08 | 1.02 | -1.17
10 | Cc1cc(NS(=O)(=O)c2ccc(N)cc2)nc(C)n1 [sulfaisodimidine] | -0.51 | 0.19 | 0.36 | 0.12 | 0.38 |  | -0.94 |  | -0.45 | -0.19 | 0.42 | 0.48 | 12.1 ± 0.25 | 0.59 | -1.29 | 0.99 | 
11 | CNCC[C@H](Oc1cccc2ccccc12)c1cccs1 [Duloxetine] |  | -1.31 | -0.4 | -0.49 | 0.1 | -0.4 | -1.33 |  | -0.37 | 0.24 | -0.47 | -0.23 | 12.3 ± 0.34 | 0.27 | -0.81 | -0.71 | -0.39
12 | COc1cc2c(cc1OC)C(=O)C(CC1CCN(Cc3ccccc3)CC1)C2 (stereo not drawn) [Donepezil] | -0.18 | 0.86 | -1.17 |  |  |  |  | -0.33 | -0.14 | -0.13 | 0.47 | 0.22 | 12.14 ± 0.068 |  | -0.21 |  | -0.49
13 | C#C[C@]1(O)CC[C@H]2[C@@H]3CCc4cc(O)ccc4[C@H]3CC[C@@]21C [Ethinyl Estradiol] | 1.23 | -0.55 | -1.01 | -0.77 | 0 | 0.01 | -0.69 |  | -0.72 | -0.88 | -1.48 | -1.02 | 12.8 ± 0.2 | 0.05 | 0.36 | -1.41 | -1.64
14 | CN(C)CCc1c[nH]c2ccc(CS(=O)(=O)N3CCCC3)cc12 [Almotriptan Malate] | 0.66 | 0.74 | -0.42 | -0.71 | -1.15 |  | -0.69 |  | -0.23 | -0.91 | -0.23 | -0.37 | 12.4 ± 0.14 | -0.37 | -0.37 | 0.07 | -0.12
15 | C=CCc1ccc(O)c(-c2ccc(O)c(CC=C)c2)c1 [Honokiol] | 1.92 | -0.29 |  | -0.63 | -0.9 | -1.64 | -0.44 |  | -0.37 | -1.19 | -1.08 | -0.84 | 12.6 ± 0.22 | -0.54 | -1.34 | -1.84 | 
